Reference: article PMC11062922 (Nature Chemical Biology, 2023)
Like-named read-outs stand apart in the source and are kept apart here.

What was measured:
[1] = molecular target: Q6ZSR9 (human, UniProt Q6ZSR9); conditions: read-out: apparent Kd, n = 1
[2] = tested on: SIK2; conditions: read-out: apparent Kd, n = 1

Sequence of Q6ZSR9 (Q6ZSR9 whole entry, looked up): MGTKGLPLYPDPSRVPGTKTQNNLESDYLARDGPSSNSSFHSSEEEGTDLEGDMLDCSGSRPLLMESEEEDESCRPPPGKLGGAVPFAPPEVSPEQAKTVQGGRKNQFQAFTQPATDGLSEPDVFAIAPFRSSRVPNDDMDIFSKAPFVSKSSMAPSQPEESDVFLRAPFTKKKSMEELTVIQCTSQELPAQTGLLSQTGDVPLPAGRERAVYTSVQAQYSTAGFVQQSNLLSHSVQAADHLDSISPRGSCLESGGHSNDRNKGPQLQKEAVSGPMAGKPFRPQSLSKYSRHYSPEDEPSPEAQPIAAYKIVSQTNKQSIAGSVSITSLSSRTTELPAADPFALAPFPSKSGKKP

Lestaurtinib showed a potency estimated from few doses ([1]; compound concentrations:100 nM and 1000 nM (sheet 'Lestaurtinib' of Supplementary Table 1),run:Lestaurtinib_03172_R2,Plate:MR031) of 0.0545 µM, a potency estimated from few doses ([1]; compound concentrations:100 nM and 1000 nM (sheet 'Lestaurtinib' of Supplementary Table 1),run:Lestaurtinib_03172_R3,Plate:MR031) of 0.0575 µM and a potency estimated from few doses ([1]; compound concentrations:100 nM and 1000 nM (sheet 'Lestaurtinib' of Supplementary Table 1),run:Lestaurtinib_03252_R1,Plate:MR032) of 0.0613 µM. The potency estimated from few doses ([1]; compound concentrations:100 nM and 1000 nM (sheet 'Lestaurtinib' of Supplementary Table 1),run:Lestaurtinib_03260_R2,Plate:MR033) was 0.113 µM, the potency estimated from few doses ([1]; compound concentrations:100 nM and 1000 nM (sheet 'Lestaurtinib' of Supplementary Table 1),run:Lestaurtinib_03260_R3,Plate:MR033) was 0.0795 µM and the potency estimated from few doses ([2]; compound concentrations:100 nM and 1000 nM (sheet 'Lestaurtinib' of Supplementary Table 1),run:Lestaurtinib_02339_R2,Plate:MR001) was 0.0446 µM. For the same substance, the potency estimated from few doses ([2]; compound concentrations:100 nM and 1000 nM (sheet 'Lestaurtinib' of Supplementary Table 1),run:Lestaurtinib_02364_R1,Plate:MR002) was 0.0536 µM, the potency estimated from few doses ([2]; compound concentrations:100 nM and 1000 nM (sheet 'Lestaurtinib' of Supplementary Table 1),run:Lestaurtinib_02367_R1,Plate:MR003) was 0.0518 µM and the potency estimated from few doses ([2]; compound concentrations:100 nM and 1000 nM (sheet 'Lestaurtinib' of Supplementary Table 1),run:Lestaurtinib_02367_R2,Plate:MR003) was 0.0573 µM. It also gave a potency estimated from few doses ([2]; compound concentrations:100 nM and 1000 nM (sheet 'Lestaurtinib' of Supplementary Table 1),run:Lestaurtinib_02367_R3,Plate:MR003) of 0.0515 µM, a potency estimated from few doses ([2]; compound concentrations:100 nM and 1000 nM (sheet 'Lestaurtinib' of Supplementary Table 1),run:Lestaurtinib_02381_R1,Plate:MR004) of 0.0564 µM and a potency estimated from few doses ([2]; compound concentrations:100 nM and 1000 nM (sheet 'Lestaurtinib' of Supplementary Table 1),run:Lestaurtinib_02381_R2,Plate:MR004) of 0.0624 µM. The potency estimated from few doses ([2]; compound concentrations:100 nM and 1000 nM (sheet 'Lestaurtinib' of Supplementary Table 1),run:Lestaurtinib_02381_R3,Plate:MR004) was 0.0301 µM, the potency estimated from few doses ([2]; compound concentrations:100 nM and 1000 nM (sheet 'Lestaurtinib' of Supplementary Table 1),run:Lestaurtinib_02407_R1,Plate:MR005) was 0.0507 µM and the potency estimated from few doses ([2]; compound concentrations:100 nM and 1000 nM (sheet 'Lestaurtinib' of Supplementary Table 1),run:Lestaurtinib_02407_R2,Plate:MR005) was 0.0525 µM. The potency estimated from few doses ([2]; compound concentrations:100 nM and 1000 nM (sheet 'Lestaurtinib' of Supplementary Table 1),run:Lestaurtinib_02422_R2,Plate:MR006) was 0.00974 µM, the potency estimated from few doses ([2]; compound concentrations:100 nM and 1000 nM (sheet 'Lestaurtinib' of Supplementary Table 1),run:Lestaurtinib_02422_R3,Plate:MR006) was 0.0526 µM and the potency estimated from few doses ([2]; compound concentrations:100 nM and 1000 nM (sheet 'Lestaurtinib' of Supplementary Table 1),run:Lestaurtinib_02437_R1,Plate:MR007) was 0.0506 µM. It also gave a potency estimated from few doses ([2]; compound concentrations:100 nM and 1000 nM (sheet 'Lestaurtinib' of Supplementary Table 1),run:Lestaurtinib_02437_R3,Plate:MR007) of 0.00745 µM, a potency estimated from few doses ([2]; compound concentrations:100 nM and 1000 nM (sheet 'Lestaurtinib' of Supplementary Table 1),run:Lestaurtinib_02438_R2,Plate:MR008) of 0.0414 µM and a potency estimated from few doses ([2]; compound concentrations:100 nM and 1000 nM (sheet 'Lestaurtinib' of Supplementary Table 1),run:Lestaurtinib_02438_R3,Plate:MR008) of 0.0347 µM. The potency estimated from few doses ([2]; compound concentrations:100 nM and 1000 nM (sheet 'Lestaurtinib' of Supplementary Table 1),run:Lestaurtinib_02443_R1,Plate:MR009) was 0.0493 µM, the potency estimated from few doses ([2]; compound concentrations:100 nM and 1000 nM (sheet 'Lestaurtinib' of Supplementary Table 1),run:Lestaurtinib_02443_R2,Plate:MR009) was 0.051 µM and the potency estimated from few doses ([2]; compound concentrations:100 nM and 1000 nM (sheet 'Lestaurtinib' of Supplementary Table 1),run:Lestaurtinib_02443_R3,Plate:MR009) was 0.0511 µM. It also gave a potency estimated from few doses ([2]; compound concentrations:100 nM and 1000 nM (sheet 'Lestaurtinib' of Supplementary Table 1),run:Lestaurtinib_02473_R2,Plate:MR010) of 0.0442 µM, a potency estimated from few doses ([2]; compound concentrations:100 nM and 1000 nM (sheet 'Lestaurtinib' of Supplementary Table 1),run:Lestaurtinib_02473_R3,Plate:MR010) of 0.0301 µM and a potency estimated from few doses ([2]; compound concentrations:100 nM and 1000 nM (sheet 'Lestaurtinib' of Supplementary Table 1),run:Lestaurtinib_02482_R2,Plate:MR011) of 0.0523 µM. For the same substance, the potency estimated from few doses ([2]; compound concentrations:100 nM and 1000 nM (sheet 'Lestaurtinib' of Supplementary Table 1),run:Lestaurtinib_02482_R3,Plate:MR011) was 0.0449 µM, the potency estimated from few doses ([2]; compound concentrations:100 nM and 1000 nM (sheet 'Lestaurtinib' of Supplementary Table 1),run:Lestaurtinib_02487_R2,Plate:MR012) was 0.0478 µM and the potency estimated from few doses ([2]; compound concentrations:100 nM and 1000 nM (sheet 'Lestaurtinib' of Supplementary Table 1),run:Lestaurtinib_02487_R3,Plate:MR012) was 0.0595 µM. For the same substance, the potency estimated from few doses ([2]; compound concentrations:100 nM and 1000 nM (sheet 'Lestaurtinib' of Supplementary Table 1),run:Lestaurtinib_02496_R1,Plate:MR013) was 0.0442 µM, the potency estimated from few doses ([2]; compound concentrations:100 nM and 1000 nM (sheet 'Lestaurtinib' of Supplementary Table 1),run:Lestaurtinib_02496_R3,Plate:MR013) was 0.0402 µM and the potency estimated from few doses ([2]; compound concentrations:100 nM and 1000 nM (sheet 'Lestaurtinib' of Supplementary Table 1),run:Lestaurtinib_02566_R2,Plate:MR014) was 0.0489 µM. The potency estimated from few doses ([2]; compound concentrations:100 nM and 1000 nM (sheet 'Lestaurtinib' of Supplementary Table 1),run:Lestaurtinib_02566_R3,Plate:MR014) was 0.0626 µM, the potency estimated from few doses ([2]; compound concentrations:100 nM and 1000 nM (sheet 'Lestaurtinib' of Supplementary Table 1),run:Lestaurtinib_02572_R1,Plate:MR015) was 0.046 µM and the potency estimated from few doses ([2]; compound concentrations:100 nM and 1000 nM (sheet 'Lestaurtinib' of Supplementary Table 1),run:Lestaurtinib_02572_R2,Plate:MR015) was 0.0515 µM. The potency estimated from few doses ([2]; compound concentrations:100 nM and 1000 nM (sheet 'Lestaurtinib' of Supplementary Table 1),run:Lestaurtinib_02572_R3,Plate:MR015) was 0.0516 µM, the potency estimated from few doses ([2]; compound concentrations:100 nM and 1000 nM (sheet 'Lestaurtinib' of Supplementary Table 1),run:Lestaurtinib_02577_R1,Plate:MR016) was 0.0515 µM and the potency estimated from few doses ([2]; compound concentrations:100 nM and 1000 nM (sheet 'Lestaurtinib' of Supplementary Table 1),run:Lestaurtinib_02577_R2,Plate:MR016) was 0.0448 µM. For the same substance, the potency estimated from few doses ([2]; compound concentrations:100 nM and 1000 nM (sheet 'Lestaurtinib' of Supplementary Table 1),run:Lestaurtinib_02577_R3,Plate:MR016) was 0.0469 µM, the potency estimated from few doses ([2]; compound concentrations:100 nM and 1000 nM (sheet 'Lestaurtinib' of Supplementary Table 1),run:Lestaurtinib_02584_R1,Plate:MR017) was 0.051 µM and the potency estimated from few doses ([2]; compound concentrations:100 nM and 1000 nM (sheet 'Lestaurtinib' of Supplementary Table 1),run:Lestaurtinib_02584_R2,Plate:MR017) was 0.0496 µM.
